Measurements reported in the supplement of paper PMC7156485.
“And” between values parts separate entries of the source, which are not always exact repeats. Identical values can stand only once. ± gives the standard deviation of the averaged measurements.

Columns and labels:
Conditions in all cases: concentration: 10 µM; 24 h
HCC1569 [1] = assay: cell number relative to DMSO (% of DMSO); higher = more cells (less growth inhibition / toxicity)
Procedure, shortened: (§1)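 Cells were seeded at 800 per well in 384-well plates with RPMI containing 10% FBS; both HCC1569 and TDF lines were used. Compounds were added at 10 µM for 24 h at 37 °C, in triplicate, before fixation in 3.7% formaldehyde and staining with a rabbit anti-H1.0 antibody, an AlexaFluor 647 secondary and DAPI. H1.0 nuclear intensity or cell number is reported as percent of the plate control using the median of replicates, and HCC1569 values were smoothed for positional effects.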

TDF [2] = assay: as above
Procedure, shortened: as §1

TDF [3] = assay: H1.0 immunofluorescence intensity relative to DMSO (% of DMSO); higher = stronger H1.0 induction, active = 120 or more
Procedure, shortened: as §1

HCC1569 [4] = assay: H1.0 immunofluorescence intensity relative to DMSO (% of DMSO); higher = stronger H1.0 induction, active = 140 or more
Procedure, shortened: as §1
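Wherever H1.0 immunofluorescence intensity relative to DMSO is given: TDF is a line of transformed human dermal fibroblasts of mesenchymal origin.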
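Wherever cell number relative to DMSO is given: TDF denotes transformed human dermal fibroblasts of mesenchymal origin.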

Structure (SMILES)	cell number (HCC1569 [1])	cell number (TDF [2])	H1.0 immunofluorescence intensity (TDF [3])	H1.0 immunofluorescence intensity (HCC1569 [4])
Nc1cc(=O)nc(N)[nH]1 [2,6-Diamino-4-pyrimidinone]	99.3	104	93.6 (inactive)	97.1 (inactive)
COC(=O)CCc1ccc(OCC(O)CNC(C)C)cc1 (stereo unspecified) [Esmolol]	100	95.1	101 (inactive)	91.9 (inactive)
CN(C)CCC(c1ccc(Cl)cc1)c1ccccn1.O=C(O)C=CC(=O)O (single isomer, unassigned; (+)) [(+)-Chlorpheniramine maleate]	104	104	99.2 (inactive)	88.5 (inactive)
Cl.c1ccc2c(CC3=NCCN3)cccc2c1 [Naphazoline hydrochloride]	96.1	108	91.2 (inactive)	90.2 (inactive)
CCCOc1ccccc1-c1nc2[nH][nH]nc-2c(=O)n1 [Zaprinast]	100.3 ± 0.47	113 ± 8.6	99.1 (inactive)	104 (inactive)
Cl.O=c1cc(N2CCOCC2)oc2c(-c3ccccc3)cccc12 [LY-294,002 hydrochloride]	82	90.9	82.5 (inactive)	131 (inactive)
O=C1OC(C(O)CO)C(O)=C1O (stereo unspecified) [Ascorbic acid]	100	103	94 (inactive)	95.2 (inactive)
N[C@@H](Cc1c[nH]c2ccc(O)cc12)C(=O)O [5-Hydroxy-L-tryptophan]	98.1	94.8	93 (inactive)	116 (inactive)
O=c1c(O)c(-c2ccc(O)cc2O)oc2cc(O)cc(O)c12 [Morin]	99.7	94	89.4 (inactive)	98.5 (inactive)
CC(=O)NC1C(N=C(N)N)C=C(C(=O)O)OC1C(O)C(O)CO (stereo unspecified)	102	115	99.2 (inactive)	99 (inactive)
CCCCC1CCC(c2nc(-c3ccncc3)no2)CC1 (stereo unspecified) [4-[5-(4-butylcyclohexyl)-1,2,4-oxadiazol-3-yl]pyridine]	94.1	98.3	108 (inactive)	104 (inactive)
CCCCCC(O)C=CC=CCCCCCCCCCC(=O)O (stereo unspecified)	99.4	90.3	95.7 (inactive)	96.8 (inactive)
O=C(O)C1CCNCC1 [Isonipecotic acid]	102	104	91.5 (inactive)	91.2 (inactive)
COC(=O)C1=C(C#N)NC(C)=C(C(=O)OC(C)C)C1c1cccc([N+](=O)[O-])c1 (stereo unspecified)	89.8	97.4	98.2 (inactive)	123 (inactive)
CC(=O)c1ccc2c(c1)[C@H](NC(=O)c1ccc(F)c(Cl)c1)[C@H](O)C(C)(C)O2	97.4	98	104 (inactive)	99.5 (inactive)
COc1nccc(-c2c(-c3ccc(F)cc3)ncn2C2CCC(O)CC2)n1 (stereo unspecified)	100	112	85.5 (inactive)	117 (inactive)
CCCCCC=CCC=CCC=CCC=CCCCC(=O)OC(CO)CO [2-Arachidonoylglycerol]	104	107	97.3 (inactive)	99.5 (inactive)
CCCC(=O)O[C@]1(C(=O)CO)CC[C@H]2[C@@H]3CCC4=CC(=O)CC[C@]4(C)[C@H]3[C@@H](O)C[C@@]21C [(11beta)-11,21-dihydroxy-3,20-dioxopregn-4-en-17-yl butyrate]	97.4	106	84.9 (inactive)	102 (inactive)
CCCCCC=CCC(O)C=CC=CCC=CCCCC(=O)O (stereo unspecified)	105 and 98	95.5 and 90.4	92.5 (inactive) and 96.7 (inactive)	98.4 (inactive) and 99.8 (inactive)
Cc1cnc(Nc2ccc(N3CCN(C)CC3)cc2)nc1Nc1cccc(S(=O)(=O)NC(C)(C)C)c1	31.4	98.6	97.9 (inactive)	174 (active)
C=CC[N+]1(C2CC3C4CCC5CC(O)C(N6CCOCC6)CC5(C)C4CCC3(C)C2OC(C)=O)CCCC1.[Br-] (stereo unspecified) [Rocuronium bromide]	107	104	99.6 (inactive)	99.4 (inactive)
NCCS(=O)(=O)O [Taurine]	98.1	112	96.4 (inactive)	98.7 (inactive)
N#CC(=C(N)Sc1ccc(N)cc1)c1ccccc1C(F)(F)F	102	115	90.6 (inactive)	126 (inactive)
N#CC(=C(N)Sc1ccccc1N)C(C#N)=C(N)Sc1ccccc1N	102 and 101	95.9 and 96.9	94 (inactive) and 88.9 (inactive)	108 (inactive) and 98.1 (inactive)
